# From PubChem BioAssay (Tox21)
# Inconclusive results are not listed. Unmarked numbers belong to inactive results. Calls follow the shape of the dose curve; as a rule, active = well fitted cell-killing curve with a large enough effect in the repeat runs; inconclusive = weak or mixed curves; inactive = flat fitted curve, though single readings scatter.
# Assay: qHTS assay to identify small molecule antagonists of the estrogen related receptor (ERR) signaling pathway - cell viability counter screen (AID 1224818)
# Details: ERR reporter cell line viability counter screen; series mostly up to 46.1 µM; viability change, negative = cytotoxic: at the top concentration
# Excerpt: National Center for Advancing Translational Sciences [NCATS]
# NIH Chemical Genomics Center [NCGC]
# U.S. Environmental Protection Agency [EPA]
# National Institutes of Environmental Health Sciences [NIEHS]
# National Toxicology Program [NTP]
# U.S. Food and Drug Administration [FDA]
# Estrogen related receptors (ERRs), the first orphan nuclear receptors discovered, play an important role in the control of cellular energy metabolism. ERRs are required for high-energy production in response to the environmental challenges. ERR-alpha was also identified as an adverse marker for breast cancer progression; ERR-alpha-positive tumors have a poor prognosis. To screen and to identify environmental compounds that perturb the ERR signaling pathways could provide valuable information for potential therapeutic or preventive measures in the treatment of metabolic disease. To differentiate true ERR antagonists or agonist from cytotoxic substances, the assay is multiplexed with cell viability assay.
# Tox21 Assay Protocol Summary:
# The ERR cells were dispensed at 2,000 cells/5 ul/well in 1536-well white plates using a Multidrop dispenser. After the assay plates were incubated at a 37 C/5% CO2 incubator for 6 hours, 23 nL of compounds dissolved in DMSO, positive and negative controls or DMSO only was transferred to the assay plate by a pin tool. The plates were incubated at 37 C for 17.5 hours. 1 ul/well of CellTiter-Fluor reagent was added into the assay plates using a Flying Reagent Dispenser. After 30 min incubation at 37 C/5% CO2, the fluorescence intensity in the plates was measured using a ViewLux plate reader.
# % is scaled to controls: 0 for no effect and ±100 for the full control effect.
row,Structure (SMILES),"viability change, negative = cytotoxic"
1,Fc1cccc(/C=N/N=C/c2cccc(F)c2)c1,13%
2,CC(N)(Cc1ccc(O)c(O)c1)C(=O)O (stereo not given),-2.16%
3,O=c1[nH]ccc2c(O)cccc12,5.08%
4,Cc1cc2c(cc1Cl)N(C(=O)Nc1ccnc3ccccc13)CC2,1.91%
5,CC1CN(S(=O)(=O)c2cccc3cnccc23)CCN1 (stereo not given),1.22%
6,N[C@H](CCCP(=O)(O)O)C(=O)O,5.51%
7,CN[C@H](CC(C)C)C(=O)N[C@H]1C(=O)N[C@@H](CC(N)=O)C(=O)N[C@H]2C(=O)N[C@H]3C(=O)N[C@H](C(=O)N[C@H](C(=O)O)c4cc(O)cc(O)c4-c4cc3ccc4O)[C@H](O)c3ccc(c(Cl)c3)Oc3cc2cc(c3O[C@@H]2O[C@H](CO)[C@@H](O)[C@H](O)[C@H]2O[C@H]2C[C@](C)(N)[C@H](O)[C@H](C)O2)Oc2ccc(cc2Cl)[C@H]1O,-0.595%
8,COC(=O)C(C)(N)Cc1ccc(O)cc1 (stereo not given),8.09%
9,CC(C)(NS(=O)(=O)c1ccc(Oc2ccc(F)cc2)cc1)C(=O)NO,-13%
10,COc1ccc(NC(=O)/C=C/c2ccc(Cl)cc2)cc1,-23.7%
11,Nc1ncnc2c1nc(Br)n2C1OC2COP(=O)(O)O[C@@H]2C1O (stereo not given in full),10.3%
12,CCCCS(=N)(=O)CC[C@H](N)C(=O)O (stereo not given in full),1.74%
13,Nc1ncnc2c1nc(Sc1ccc(Cl)cc1)n2[C@H]1OC2COP(=O)(O)O[C@@H]2C1O (stereo not given in full),1.66%
14,CC(C)(C)c1cc(/C=C(\C#N)C(N)=S)cc(C(C)(C)C)c1O,-26.7%
15,O=C1/C(=C/c2ccsc2)CC/C1=C\c1cccs1,-4.77%
16,CO/N=C(\C(=O)N[C@@H]1C(=O)N2C(C(=O)O)=C(CSc3nc(=O)c(O)nn3C)CSC12)c1csc(N)n1 (stereo not given in full),5.66%
17,Brc1cc2c(cc1[C@H]1Nc3ccccc3[C@H]3C=CC[C@H]31)OCO2,-6.99%
18,Nc1nc(Cl)nc2c1ncn2[C@@H]1O[C@H](COP(=O)(O)OP(=O)(O)OP(=O)(O)O)C(O)[C@H]1O (stereo not given in full),6.42%
19,Cc1nc(N=Nc2ccc(C(=O)O)cc2)c(COP(=O)(O)O)c(C=O)c1O,-17.3%
20,O=C(O)C1=CC(=C(c2ccc(O)c(C(=O)O)c2)c2ccc(O)c(C(=O)O)c2)C=CC1=O,7.97%

row,Structure (SMILES),"viability change, negative = cytotoxic"
1,Cc1ccccc1/C=C/C1=NCCN1,-14.6%
2,CC(N)(Cc1ccc(O)cc1)C(=O)O (stereo not given),-1.69%
3,CCCOC(=O)c1c(-c2ccccc2)nc(CC)c(C(=O)SCC)c1CCC,4.91%
4,CCNC(=O)[C@H]1O[C@@H](n2cnc3c(N)nc(NCCc4ccc(CCC(=O)O)cc4)nc32)[C@H](O)C1O (stereo not given in full),7.75%
5,CCCCCCCCCCCCCCCCCCOC[C@H](COP(=O)([O-])OCC[N+](C)(C)C)OC,-8.26%
6,OC[C@H]1O[C@H](n2cnc3c(N[C@H]4CCC[C@@H]4O)ncnc32)[C@H](O)[C@@H]1O,15.4%
7,COc1cccc(C(=O)NCCN2CCN(c3ccc(Cl)cc3)CC2)c1,-9.01%
8,COc1cc2c(CCNC(C)=O)c[nH]c2cc1O,5.05%
9,CNCCc1cnc(CCC(c2ccccc2)c2ccccc2)[nH]1,-21.8%
10,OC1(c2ccc(Cl)cc2)CCN(Cc2c[nH]c3ccccc23)CC1,-15.8%
11,c1ccc(C2CN3CCSC3=N2)cc1 (stereo not given),-3.28%
12,N#C/C(=C\c1ccc(O)c(O)c1)C(=O)c1ccc(O)c(O)c1,-2.74%
13,O=C(O)Cc1ccc(O)c(O)c1,12.9%
14,CCCCCCCCCC(=O)NC(CN1CCOCC1)[C@H](O)c1ccccc1 (stereo not given in full),-11.1%
15,Nc1ncnc2c1ncn2C1CCCC1,10.3%
16,O=C(CCc1ccncc1)NNC(=O)N1Cc2ccccc2Oc2ccc(Cl)cc21,-7.45%
17,CN(C)CCC(c1ccc(Br)cc1)c1ccccn1 (stereo not given),8.65%
18,O=c1cc(-c2ccccc2)[nH]c2nc(Cl)ccc12,-6.44%
19,C=C(C)C1CC=C(C(=O)O)CC1 (stereo not given),1.75%
20,[Li+],6.57%
